This note sets out measurements from PubChem BioAssay (NCI).

Common to all, as to assay: NCI-60 one-dose screen, 48 h (100 = growth as untreated, 0 = no growth, -100 = all killed)
What all share (details): 10 µM unless noted

Assay [1] has as its system NCI-H23 lung.
The subject of assay [2] is NCI-H226 lung.
In assay [3] the test system is NCI-H322M lung.
The subject of assay [4] is HOP-62 NSCLC.
Assay [5] relates to NCI-H460 lung.
Assay [6] deals with NCI-H522 lung.
In assay [7] the test system is A549/ATCC NSCLC.
Assay [8] deals with 786-0 renal.
Assay [9] has as its system COLO 205 colon.
Assay [10] relates to DU-145 prostate.
The subject of assay [11] is K-562 leukemia.
Assay [12] deals with MALME-3M melanoma.
The subject of assay [13] is MDA-MB-231 breast.
For assay [14], the system named is RXF 393 renal.
Assay [15] has as its system SF-268 CNS.
For assay [16], the system named is SF-295 CNS.
The test system of assay [17] is SF-539 CNS.
Assay [18] relates to UACC-257 melanoma.
In assay [19] the test system is M14 melanoma.

Each structure is given as a SMILES string. Compounds without any hit were thinned out: in the full panel of roughly 83,000, 20% have a hit.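 Activity criterion: percent growth below 10, measured after cells in 96-well plates were exposed to a single compound concentration for 48 hours.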 A number with no mark means an inactive call. Active and inactive are the calls of the source.

As for `COc1cc(C2CC(c3ccc(Cl)cc3)=NN2C=O)ccc1Oc1ccnc2cc(Cl)ccc12` (configuration not stated), the growth in assay [1] is 65.2%; in [2] it was 51.4%; in assay [3], 88.2%; in [4], 53.1%; in assay [5], 65.2%; in assay [6], 47.2%. Besides, the growth in assay [7] was 59.1%; in assay [8], 78.6%; in assay [9], 94.5%; in assay [10], 85.7%; in assay [11], 72.5%; in [12], 64%. Besides, the growth in assay [13] was 56.9%; in assay [14], 64.2%; in assay [15] it was 68.6%; in assay [16] it was 66.2%; in assay [17], 66.2%; in assay [18], 66.8%. Also, in [19], the growth was 92.4%.
`CC(C)CC1NC(=O)C(CC(C)C)N(CO)C1=O` (configuration not stated): the growth in assay [1] is 104%; in [2] it was 91.3%; in assay [3], 95%; in assay [4], 107%; in [5] it was 116%; in assay [6], 90.4%. Further, the growth is 102% in assay [7]; 102% in assay [8]; 111% in assay [9]; 119% in assay [10]; 97.1% in [11]; 101% in [12]. The growth in assay [13] was 97.1%; in assay [14], 111%; in [15], 112%; in [16], 120%; in assay [17], 111%; in assay [18] it was 102%. Besides, in [19], the growth is 101%.
Take `CC1OC(n2c3ccccc3c3c4c(c5c6ccccc6[nH]c5c32)C(=O)N(CCN2CCOCC2)C4=O)CC(O)C1O` (configuration not stated): the growth was 16.3% in [1]; 17% in assay [2]; 59.1% in assay [3]; -5.89% (active) in assay [4]; 3.35% (active) in assay [5]; 10.6% in [6]. Moreover, the growth was 12.2% in assay [7]; 6.66% (active) in [8]; 20% in assay [9]; 18.1% in [10]; 18.4% in assay [11]; 49.1% in assay [12]. Also, the growth in assay [13] was 74.5%; in assay [14], 33.4%; in assay [15], 29.8%; in assay [16] it was 6.46% (active); in [17], 8.58% (active); in assay [18] it was 31.8%. Further, the growth in assay [19] is 6.29% (active).
With `O=C(N/N=C/c1ccc([N+](=O)[O-])cc1)c1ccccc1Nc1ccnc(C(F)(F)F)c1`, the growth was 62.3% in assay [1]; 70.8% in [2]; 83.3% in assay [3]; 48.8% in [4]; 94.3% in [5]; 67.9% in [6]. Besides, the growth is 82% in [7]; 81.8% in assay [8]; 103% in assay [9]; 98.6% in assay [10]; 78% in [11]; 86% in assay [12]. Besides, the growth is 70.4% in assay [13]; 91.7% in assay [14]; 86.2% in assay [15]; 83.8% in [16]; 84.3% in [17]; 79.4% in [18]. For the same compound, the growth in [19] was 101%.
On to `COC(=O)OC1C(O[C@H]2C[C@H]3[C@@H]4CC=C5C[C@@H](O)CC[C@]5(C)[C@H]4CC[C@]3(C)[C@H]2[C@H](C)C(=O)CCC(C)C)OCC(O)C1OC1OCC(O)C(O)C1OC(=O)c1ccc(OC)cc1` (some centres not stated), for which the growth in assay [1] was 27.9%; in [2], -8.65% (active); in [3], 45.2%; in [4], -26.5% (active); in assay [5], -24.2% (active); in assay [6], -49.8% (active). The growth in assay [7] is 1.81% (active); in assay [8], -25% (active); in assay [9] it was -52.4% (active); in assay [10], 34.8%; in assay [11] it was -25.2% (active); in assay [12], -6.07% (active). In addition, the growth was 22.7% in assay [13]; -71.9% (active) in [14]; -6.22% (active) in [15]; -66.4% (active) in assay [16]; -58.1% (active) in [17]; -55.3% (active) in assay [18]. Moreover, in assay [19], the growth was -58.5% (active).
As to `COc1cc2c(=O)n(CCCN(C)C)c3c4cc[nH]c4ncc3c2cc1OC`, the growth in [1] is 41.4%; in assay [2], 37.1%; in [3], 42.6%; in assay [4], 11.8%; in assay [5], 17.6%; in assay [6], 0.675% (active). The growth was 44.1% in assay [7]; 33.7% in [8]; 13.2% in assay [9]; 30.8% in assay [10]; 54.3% in assay [11]; 62.4% in assay [12]. For the same compound, the growth was 50.8% in assay [13]; 23.1% in [14]; 28.3% in [15]; 29.2% in [16]; 73.3% in assay [17]; 87.9% in [18]. Also, the growth in [19] is 40.5%.
In the case of `C=C(COC(C)=O)[C@H]1CC/C(C)=C/CC/C(C)=C/CC[C@@]2(C)O[C@H]2C1`, the growth in assay [1] is 106%; in assay [2], 108%; in assay [3] it was 102%; in assay [4], 107%; in assay [5], 106%; in [6] it was 95.3%. Moreover, the growth is 105% in assay [7]; 96% in [8]; 148% in [9]; 109% in assay [10]; 100% in [11]; 93.5% in assay [12]. The growth in [13] was 107%; in assay [14], 112%; in assay [15] it was 97.2%; in [16], 110%; in [17] it was 114%; in assay [18], 100%. The growth in [19] was 106%.
As to `CN1C(=O)N(C)C2C1NN=c1s/c(=C\c3ccc(Br)cc3)c(=O)n12` (configuration not stated), the growth is 41.9% in assay [1]; 59.8% in assay [2]; 49.7% in assay [3]; 32.4% in assay [4]; 13.4% in assay [5]; -14.6% (active) in assay [6]. Also, the growth was 38.8% in [7]; 30.2% in assay [8]; 0.786% (active) in [9]; 17.2% in assay [10]; 10.7% in assay [11]; 67.7% in assay [12]. In addition, the growth was 66.1% in assay [13]; 9.08% (active) in assay [14]; 39.4% in [15]; 23.1% in [16]; 7.53% (active) in assay [17]; 46% in assay [18]. Also, the growth in assay [19] was 32.8%.
